{
  "source": "PubChem BioAssay (NCI)",
  "note": "Compounds without any hit were thinned out: in the full panel of roughly 83,000, 20% have a hit.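 Each cell line was grown in a 96-well plate and treated with one concentration of compound for 48 hours. Values below 10 were considered active.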 Values without a mark were called inactive. The source made the active and inactive calls.",
  "data": [
    {"system": "MDA-MB-468 breast", "assay": "NCI-60 one-dose screen, 48 h (100 = growth as untreated, 0 = no growth, -100 = all killed)", "details": "10 µM unless noted", "values": [
      {"compound": "Cn1ncc2c(Sc3ccc(Cl)cc3)ncnc21", "growth": "92.2%"},
      {"compound": "Cc1ccccc1Nc1nc2nonc2nc1Nc1cccc(C)c1C", "growth": "12.3%"},
      {"compound": "COC(=O)/C(=C\\c1c(C)[nH]c2ccccc12)S(=O)(=O)c1ccccc1", "growth": "23.4%"},
      {"compound": "CNCc1cccc2c1OCCOCCOCCNS(=O)(=O)c1ccc(cc1)-c1cnc(N)c(n1)C(=O)N2", "growth": "35.6%"},
      {"compound": "O=C(O)C(=O)O", "growth": "94.8%"},
      {"compound": "COc1cc2nccc(Oc3ccc(NC(=O)Nc4cc(C)on4)c(Cl)c3)c2cc1OC", "growth": "15%"},
      {"compound": "N=C(N)c1ccc(-c2ccc(-c3cccs3)o2)cc1", "growth": "-40.5% (active)"},
      {"compound": "Cc1cc(O)cc(O)c1N=NC1=NCCS1", "growth": "109%"},
      {"compound": "ClCc1cccc2c(CCl)cccc12", "growth": "-18.3% (active)"},
      {"compound": "O=C(CCc1nnc(Cn2cncn2)o1)c1nc2ccccc2[nH]1", "growth": "104%"},
      {"compound": "O=C1C(=O)c2c(nc3ccc(C(F)(F)F)cn23)-c2ccccc21", "growth": "-65.9% (active)"},
      {"compound": "CNC(=O)Nc1ccc(Nc2cc(-c3ccc(-n4cccn4)cc3)[nH]n2)c(C)c1", "growth": "96.3%"},
      {"compound": "S=c1nc(-c2ccccn2)c(-c2ccccn2)n[nH]1", "growth": "108%"},
      {"compound": "CN(C)CCCn1c2c(c3ccc(N4CCNCC4)cc3c1=O)C(=O)c1ccccc1-2", "growth": "-17.2% (active)"},
      {"compound": "COc1cc(NC(C)CCCN)c2ncccc2c1Oc1ccc(Cl)cc1", "note": "(stereo not given)", "growth": "58.6%"},
      {"compound": "CC1=CC(=O)CC(C)(C)[C@@]1(O)/C=C/[C@@H](C)O", "growth": "72.9%"},
      {"compound": "COC(=O)[C@]1(CCSC)N[C@H](c2cn(-c3ccccc3)nc2C)[C@@H]2C(=O)N(c3ccccc3)C(=O)[C@@H]21", "growth": "108%"},
      {"compound": "NCCN1CCNCC1", "growth": "95.2%"},
      {"compound": "CC(C)(C)OC(=O)N1CCCN(CCNc2nccc(-c3c(-c4cccc(O)c4)nc4sccn34)n2)S1(=O)=O", "growth": "97.3%"},
      {"compound": "NNc1ncnc2nc[nH]c12", "growth": "36.8%"},
      {"compound": "O=C1CC(C(F)(F)F)=NN1C(=O)c1nn(-c2ccc(Cl)cc2)cc1O", "growth": "116%"},
      {"compound": "COc1ccc(/C=c2\\nc3n(-c4ccccc4)c4nc5c6c(sc5c(=N)n4n-3c2=O)CCCC6)cc1", "growth": "90.1%"},
      {"compound": "CCn1c2ccc(O)cc2c2c(C)c3c[n+](C(C)C)ccc3c(C)c21", "growth": "-19.7% (active)"},
      {"compound": "CC(=O)c1cccc(NS(=O)(=O)c2ccc(C)cc2)c1", "growth": "77.3%"},
      {"compound": "O=C1Nc2ccc(C(=O)O)cc2/C1=N/c1nnc(Sc2ccccc2)s1", "growth": "105%"},
      {"compound": "COc1ccc(-c2nn(-c3cccc(Cl)c3)cc2-c2cc(-c3ccc(Br)cc3)[nH]c(=O)c2C#N)cc1", "growth": "75.1%"},
      {"compound": "CS(=O)(=O)Nc1cccc(-c2ccc3ncnc(Nc4ccc(F)c(Cl)c4)c3c2)c1", "growth": "-26% (active)"},
      {"compound": "CN=C(N)N/N=C(\\C)c1ccc2c(c1)Cc1cc(/C(C)=N/NC(N)=NC)ccc1-2", "growth": "-90.7% (active)"},
      {"compound": "c1ccc2c(-c3nc(N4CCOCC4)c4c5c(sc4n3)CCCCCC5)cccc2c1", "growth": "95.1%"},
      {"compound": "O=C(Nc1ncc([N+](=O)[O-])s1)c1cccc([N+](=O)[O-])c1", "growth": "28.1%"},
      {"compound": "O=C1OC2(c3ccccc31)c1ccccc1-c1ccccc12", "growth": "40.2%"},
      {"compound": "COc1ccc2nc(-c3ccc(-n4cncc4-c4ccc(OC)c(N)c4)cc3)sc2c1", "growth": "114%"},
      {"compound": "O=C(O)CSCC(=O)Nc1cc(C(F)(F)F)ccc1Cl", "growth": "105%"},
      {"compound": "C#CCOc1ccccc1C(Nc1ccccc1)c1nnnn1C1CCCCC1", "note": "(stereo not given)", "growth": "93.7%"},
      {"compound": "COc1ccccc1/C=C/C=N/NC1=NC2C(S1)N(C)C(=O)N2C", "note": "(stereo not given)", "growth": "-5.34% (active)"},
      {"compound": "O=S(=O)(NCCNc1nccc(-c2c(-c3ccc(F)c(O)c3)nc3sccn23)n1)c1ccccc1", "growth": "83.2%"},
      {"compound": "CCCSc1nc(N)nc2nc[nH]c12", "growth": "113%"},
      {"compound": "N=C(N)c1ccc(-c2ccc(-c3cc(Cl)cc(Cl)c3)s2)nc1", "growth": "15.7%"},
      {"compound": "Clc1ccc2c(NCCCCNc3nc(N4CCCCC4)nc4ccccc34)ccnc2c1", "growth": "7.06% (active)"},
      {"compound": "CN(C)CC(O)c1ccc2cc(Br)c3ccccc3c2c1", "note": "(stereo not given)", "growth": "-0.132% (active)"}
    ]}
  ]
}
